Compound activity: PubChem, National Center for Advancing Translational Sciences (NCATS)
This is a sample that favours compounds with a hit; in the whole collection about 2.4% have one here.
AmpC nodet inh: inhibitors of E. coli AmpC beta-lactamase without detergent; AmpC nitrocefin hydrolysis, absorbance 480 nm, no detergent; P00811; actives 1.8% (n = 71,000); Potency, µM (highest dose often 28.7 µM), for inactives: at the highest dose activity change, negative = inhibition; further: % of control where 0% means no effect
Target sequence (P00811 whole entry, looked up): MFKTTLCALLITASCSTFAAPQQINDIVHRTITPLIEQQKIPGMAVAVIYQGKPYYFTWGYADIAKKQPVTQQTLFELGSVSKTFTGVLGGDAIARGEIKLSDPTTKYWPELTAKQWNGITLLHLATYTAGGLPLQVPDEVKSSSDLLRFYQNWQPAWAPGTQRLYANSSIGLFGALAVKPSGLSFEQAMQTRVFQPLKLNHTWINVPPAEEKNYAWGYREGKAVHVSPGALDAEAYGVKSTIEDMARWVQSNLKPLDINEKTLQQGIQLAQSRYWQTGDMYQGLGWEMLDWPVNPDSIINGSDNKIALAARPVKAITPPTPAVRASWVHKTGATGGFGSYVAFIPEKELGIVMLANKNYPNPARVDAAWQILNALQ
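AmpC, 20 mM phosphate pH 7.0; 15 min cpd preinc, RT; start with nitrocefin (800 uM stock); A480 kinetic read, 20 s intervals, 4 min. No-enzyme wells = negative control.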
LT uptake inh: inhibitors of anthrax lethal toxin internalization. AID 912. Potency, µM (series often up to 40 µM), without a hit: at the highest dose activity change, negative = inhibition, hits mostly inhibitors. Cells, anthrax lethal toxin internalization, FRET ratio (460/530). actives 0.67% (n = 70,000); further: on the % scale 0 is the no-effect control and ±100 the full control effect; nearly all actives have a fitted effect of over 50% in size
Prx2 Sm inh: inhibitors of Schistosoma mansoni peroxiredoxin 2; S. mansoni Prx2 activity coupled to TGR/GSH (TGR is thioredoxin glutathione reductase), NADPH fluorescence loss, qHTS; Potency, µM; actives 0.07% (n = 65,000)
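Activity is read as the drop in NADPH fluorescence (365/450 nm), recorded every 30 sec for 8 min after H2O2 addition. Prx2 is coupled to TGR-driven NADPH oxidation through glutathione, in phosphate buffer pH 7.4.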
AmpC det inh: inhibitors of E. coli AmpC beta-lactamase with detergent | purified AmpC, nitrocefin hydrolysis with detergent | AID 584 | Potency, µM (titrated, usually from 28.7 µM), for the others: at the top dose activity change, negative = inhibition | actives 0.09% (n = 71,000) | P00811; active means well fitted curve in the direction sought with a large enough effect; inconclusive means small, poorly fitted or top-dose-only effect; further: on the % scale 0 is the no-effect control and ±100 the full control effect
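E. coli AmpC (5.3 nM) in 20 mM phosphate pH 7.0 with 0.01% Triton X-100, preincubated 15 min RT with compound; nitrocefin (2 uL of 800 uM stock) hydrolysis followed by 480 nm absorbance every 20 s over 4 min.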
Numbers without * were called inactive; ? = inconclusive; / = not tested or not shown; ! = not active in a repeat; [ ] = dose if it differs, or a comment. Unless noted, the call rests on the fitted dose curve. Potency means the concentration at half of the fitted maximal effect.

SMILES	AmpC nodet inh	LT uptake inh	Prx2 Sm inh	AmpC det inh
Nc1nnc(COc2ccc(Br)cc2Br)s1	-23%	2%	>57	-8%
CCn1c(SCC(=O)N2CCOCC2)nc(O)cc1=O	4µM*[single pt active]	-5%	>57	13%
COc1cc(O)c2c(O)c3c(c4c2c1[C@@]1(C4)C(C)=CCCC1(C)C)[C@H](O)[C@@]1(O)CC(=O)C(C(N)=O)=C(O)[C@]1(O)C3=O	-6%[5.75 µM]	?	>57	-4%[5.75 µM]
Cc1ccc(NC(=O)NCCCN2CCOCC2)cc1	-4%	-4%	>57	-5%
CCN(CC)CCCNC(=O)CC1Oc2ccc(C)cc2NC1=O (stereo not drawn)	4µM*[single pt active]	5%	>57	13%
Cc1cccc2cc(C#N)c(SCC(=O)N3CCC(C)CC3)nc12	29%	-2%	>57	-4%
COc1ccc(Br)cc1C1CC(=O)N2CN(Cc3ccccc3)CSC2=C1C#N (stereo not drawn)	2µM*	?	>57	9%
O=C1C2=C(Nc3cc([N+](=O)[O-])ccc3N2)O[C@@H]1c1c[nH]c2ccc(COc3ccccc3)cc12	5%[5.75 µM]	-14%[8 µM]	>57	-6%[5.75 µM]
O=C(c1cnn2ccccc12)N1CCCc2ccccc21	4µM*[single pt active]	11%	>57	9%
CCN1CCN(CCNC(=O)C2CCCN(Cc3nc(-c4cccc(Cl)c4)oc3C)C2)CC1 (stereo not drawn)	82%	4µM*	>57	12%
O=C1CC(N2CCC(c3nc4ccccc4[nH]3)CC2)C(=O)N1Cc1ccccc1 (stereo not drawn)	36%	0%	>57	-3%
Cc1ccc(O)c(C(=O)CC(=O)c2cccc(F)c2)c1	3%	?	/	-1%
Nc1nc2ccc([N+](=O)[O-])cc2s1	-18%	-11%	/	6%
CCCC(=O)c1cc(O)c(O)cc1O	?	?	/	6%
COc1ccc(-n2c(=O)c(-c3cc(F)cc(F)c3)nc3cncnc32)cc1	-4%	-7%	>57	-5%
COC(=O)N1CCC2(CC1)CCN(C(c1ccccc1)c1ccccc1)CC2	30%	-7%	>57	1%
C=CCN1CCc2cccc3c2[C@@H]1Cc1ccc(O)c(O)c1-3	-13%	?	>57	0%
Cn1c(=O)n2n(c1=O)[C@H]1[C@H](O)[C@H]3O[C@@H]3/C(=N/OCc3ccccc3)[C@@H]1CC2	/	-1%[1.6 µM]	/	/
Cc1nn(-c2nc3ccccc3s2)c(N)c1-c1ccccc1	-12%	13µM*	>57	0%
O=c1cc(-c2ccc(Cl)c(Cl)c2)[nH][nH]1	13µM*[single pt active]	-12%	>57	1%
O=C(NCCN1CCCCCC1)c1ccc(CS(=O)(=O)c2ccc(Br)cc2)o1	4µM*[single pt active]	?	>57	8%
COc1cccc(-c2ccc3ncnc(N(C)Cc4ccco4)c3c2)c1	6.3µM*	?	>57	10µM*
COc1ccc(C2c3sc(=O)[nH]c3SC3C(=O)N(c4ccccc4)C(=O)C32)cc1 (stereo not drawn)	4µM*[single pt active]	-16%	>57	11%
CCOC(=O)c1ccc(OCc2nc(-c3cccs3)no2)cc1	-3%	-36%	>57	-1%
CC(C)(C)C(=O)COC(=O)c1cccc(NC(=O)c2ccco2)c1	10%	-10%	>57	-6%
SMILES	AmpC nodet inh	LT uptake inh	Prx2 Sm inh	AmpC det inh
CN1CCC(=C2c3ccccc3C=Cc3ccccc32)CC1	71%	7.9µM*	>57	-2%
COc1ccc(S(=O)(=O)n2nc(-c3cc(OC)c(OC)c(OC)c3)cc2N)cc1OC	130%	16%	>57	6%
Cc1oc(-c2ccc(Cl)cc2)nc1CS(=O)CC(=O)NCCN1CCCC1 (stereo not drawn)	4µM*[single pt active]	-17%	>57	12%
Cc1ncc(CO)c2cc(S(=O)(=O)c3ccc(F)cc3)c(=O)oc12	4µM*[single pt active]	0%	17*	13%
O=C(Oc1cc2oc(=O)c3c(c2cc1Cl)CCCC3)c1ccco1	-7%	?	19*	7%
CC(C)(C)OC(=O)N[C@@H](Cc1ccccc1)c1nnc(S(=O)(=O)Cc2cccc(F)c2)o1	4µM*	10µM*	>57	5µM*
COc1cccc(Cn2c(=O)c(CCc3ccccc3)nc3cnc(N4CCNCC4)nc32)c1	99%	?	>57	0%
C[C@@]12CC[C@@H]3[C@H](CCC4=CC(=O)CC[C@]43C)[C@@H]1CC[C@@H]2C(=O)COS(=O)(=O)c1ccc(Br)cc1	10%[5.75 µM]	-5%[8 µM]	>57	-3%[5.75 µM]
CNCCCC1c2ccccc2C=Cc2ccccc21	1%[12.8 µM]	4%[3.58 µM]	>57	-1%[12.8 µM]
O=C(Nc1ccc(S(=O)(=O)NCc2ccccc2)cc1)Nc1ccc2c(c1)OCO2	10µM*	?	>57	-2%
COc1ccc(C(=O)N2CCC[C@@]3(CCN(Cc4ccncc4)C3)C2)cc1	-6%	23%	>57	2%
COc1ccccc1S(=O)Cc1ccc(C(=O)NCCc2ccc(Cl)cc2)o1 (stereo not drawn)	73%	2.5µM*	>57	11%
CCN(CC)C[C@@H](O)c1ccc2ccc3ccccc3c2c1	12%[5.75 µM]	-12%[8 µM]	>57	-4%[5.75 µM]
[Cl-].[Cl-].[Hg+2]	1.3µM*	?	/	13µM*
c1ccc2c(c1)Cc1cc3cc4c(cc3nc1-2)OCO4	67%	?	>57	0%
CCOC(=O)C1CCN(C(=O)c2ccc(Cl)c(NC3=NC4CS(=O)(=O)CC4S3)c2)CC1 (stereo not drawn)	4µM*[single pt active]	1%	>57	12%
Cc1cc(-c2cc(C)c(O)c(C(C)(C)C)c2)cc(C(C)(C)C)c1O	-4%[5.75 µM]	2.5µM*	>57	-2%[5.75 µM]
COc1ccc(CNc2ncnc3ccc(-c4cccc(NS(C)(=O)=O)c4)cc23)c(OC)c1	16%	?	>57	4%
Cc1noc(C)c1C(=O)N1CCC[C@@]2(CCN(C(c3ccccc3)c3ccccc3)C2)C1	-4%	0%	>57	0%
CCOC(=O)C1CCCN(c2c(NCC3CCCN3CC)c(=O)c2=O)C1 (stereo not drawn)	4µM*[single pt active]	-11%	>57	11%
COC(=O)NC/C=C\c1nc(CCCO)co1	/	2%[8 µM]	/	/
Clc1ccc(C(c2ccc(Cl)cc2)C(Cl)(Cl)Cl)cc1	?	6.3µM*	/	14%
O=C(COC(=O)c1ccccc1Nc1ccccc1)NCc1ccco1	-16%	13%	>57	11%
O=C(O)CCC(=O)N1CCN(c2ccccn2)CC1	?	-9%	>57	17%
CC(=O)c1ccc(OCC(O)CN2CCOCC2)cc1 (stereo not drawn)	4µM*[single pt active]	-14%	>57	8%
COc1ccc(OC)c(Nc2nc(-c3cccs3)cs2)c1	4%	?	>57	13%
COc1ccccc1-c1cc(N)n(S(=O)(=O)c2ccc(F)c(C)c2)n1	20µM*[single pt active]	?	>57	8%
COc1ccc(C(=O)CCC(=O)N2CCN(c3ccc(N4CCOCC4)nn3)CC2)cc1	68%	5%	>57	10%
